Bioassay records (PubChem BioAssay)
Rows were chosen to be rich in hits. Some 8.7% of all compounds tested hit in one or more screens of this group.
G9a block – blocks human histone lysine methyltransferase G9a | Q96KQ7 | G9a H3K9 monomethylation, AlphaScreen, 2 h | Potency, µM (highest dose often 102 µM), without a hit: at the top dose activity, negative = inhibition, hits mostly inhibitors | 350,000 tested, 8.8% active; further: on the % scale 0 is the no-effect control and ±100 the full control effect; nearly all actives have a fitted effect of over 75% in size
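Enzyme 20 nM + cpd, 15 min RT; add b-H3K9 pep 500 nM / SAM 20 uM; 2 h RT; anti-H3K9me1 Ab 0.5 ug/mL + SA donor / anti-rabbit acceptor beads 20 ug/mL each, 10 min; AlphaScreen read.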
HP1b chromo inh – HP1-beta chromodomain-methylated histone interaction inhibition; AlphaScreen HP1-beta / biotin-H3K9me3 peptide binding; 390,000 tested, 0.56% active; Potency, µM (highest dose often 114 µM), for inactives: at the highest dose activity change, negative = inhibition, usual class: inhibitors; AID 540317; further: nearly all actives have a fitted effect of over 70% in size
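HP1-beta protein (50 nM final) preincubated 30 min at room temperature with biotinylated H3(1-18)K9me3 peptide (50 nM) in PBS pH 7.4, 0.01% Tween-20, then compound added for 30 min. AlphaScreen streptavidin donor/nickel chelate acceptor beads (10 ug/mL final), 30 min dark, luminescence read.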
BAZ2B inh – BAZ2B (human) inhibition. Q9UIF8. AID 504333. 360,000 tested, 4.4% active. AlphaScreen BAZ2B-H3K14Ac peptide displacement. Potency, µM (doses to about 114 µM), for the others: top-dose activity change, negative = inhibition, most hits filed as inhibitors; further: on the % scale 0 is the no-effect control and ±100 the full control effect; nearly all actives have a fitted effect of over 60% in size
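BAZ2B (50 nM) with biotin-H3(5-23)K14Ac peptide (50 nM) in PBS pH 7.4, 0.01% Tween-20, preformed 30 min, then compound 30 min at room temperature; top concentration 110uM. AlphaScreen streptavidin donor/nickel chelate acceptor beads (10 ug/mL final), 20 min dark, signal read.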
Sfp PPTase inh – inhibitors of Bacillus subtilis Sfp phosphopantetheinyl transferase | Biochemical Sfp PPTase activity, qHTS | Potency, µM, for the others: largest response in the series, negative = inhibition, actives largely listed as inhibitors | Q9F4F7 | 310,000 tested, 3.5% active;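 further: the enzyme is Sfp with the accession as filed and its product quenches rhodamine fluorescence; 0% = enzyme reaction without inhibitor and -100% = no enzyme wells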
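Fluorescence-quenching assay: 15 nM Sfp-PPTase preincubated 15 min at room temperature with compound, then 5 uM rhodamine-CoA and 12.5 uM BHQ-2-labelled YbbR peptide added. Fluorescence (ex 525/em 598 nm) read at start and after 30 min; difference gives rate.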
12-LOX inh – blocks human arachidonate 12S-lipoxygenase | P18054 | purified 12hLO, xylenol orange hydroperoxide absorbance | Potency, µM (titrated, usually from 108 µM), inactives show at the top dose activity change, negative = inhibition, hits mostly inhibitors | 580,000 tested, 1.1% active; further: on the % scale 0 is the no-effect control and ±100 the full control effect
Target sequence (P18054 whole entry, looked up): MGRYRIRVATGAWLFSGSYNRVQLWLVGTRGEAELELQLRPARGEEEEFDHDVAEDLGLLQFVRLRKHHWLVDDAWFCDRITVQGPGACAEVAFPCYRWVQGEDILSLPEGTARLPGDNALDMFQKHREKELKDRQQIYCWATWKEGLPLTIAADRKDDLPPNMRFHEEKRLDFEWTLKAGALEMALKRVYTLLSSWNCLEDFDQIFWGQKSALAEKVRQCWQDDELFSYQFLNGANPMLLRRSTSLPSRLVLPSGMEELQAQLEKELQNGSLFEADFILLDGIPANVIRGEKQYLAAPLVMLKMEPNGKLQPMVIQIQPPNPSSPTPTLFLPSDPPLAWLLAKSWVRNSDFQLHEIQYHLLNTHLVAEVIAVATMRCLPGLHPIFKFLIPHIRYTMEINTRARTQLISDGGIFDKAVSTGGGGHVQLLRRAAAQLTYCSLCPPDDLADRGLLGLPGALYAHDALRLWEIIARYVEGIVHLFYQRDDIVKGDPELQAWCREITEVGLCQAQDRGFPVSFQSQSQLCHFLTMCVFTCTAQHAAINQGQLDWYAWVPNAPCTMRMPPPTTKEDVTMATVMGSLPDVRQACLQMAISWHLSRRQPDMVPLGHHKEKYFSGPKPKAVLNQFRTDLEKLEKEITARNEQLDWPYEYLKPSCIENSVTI
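Hydroperoxide product was detected by ferrous iron/xylenol orange as the 573 to 405 nm absorbance ratio. Arachidonic acid at 40 uM (final) was turned over for 30 min at room temperature by 150 nM human 12hLO, pH 7.0 Hepes buffer, after 15 min compound preincubation.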
JMJD2A Tudor – inhibitors of human JMJD2A Tudor domain | Potency, µM (series often up to 114 µM), for the others: at the top dose activity change, negative = inhibition, hits mostly inhibitors | AlphaScreen JMJD2A-Tudor / H3K4me3 peptide binding | 390,000 tested, 4.4% active | O75164; further: on the % scale 0 is the no-effect control and ±100 the full control effect; nearly all actives have a fitted effect of over 50% in size
Starred values were filed as active, the others as inactive; i = inactive; ? = inconclusive; nt = not tested or not shown; [ ] = remark or other dose. The call rests on the fitted dose curve; in most records, active means well fitted curve in the direction sought with a large enough effect; inconclusive means small, poorly fitted or top-dose-only effect, or another doubt; inactive means no such curve, though single readings can be large; an effect the other way counts as inactive or inconclusive. Potency means the concentration at half of the fitted maximal effect.

SMILES	G9a block	HP1b chromo inh	BAZ2B inh	Sfp PPTase inh	12-LOX inh	JMJD2A Tudor
CCC(C)c1ccc(O)c(NC(=S)NC(=O)c2cccs2)c1 (stereo not drawn)	nt	nt	nt	nt	22µM*	nt
CCOc1ccc(OCCCC(=O)N(C)CC(=O)Nc2ccc(N3CCOCC3)cc2)cc1	35µM*	-9%	-5%	nt	-12%	-18%
O=C(CNCCC1=CCCCC1)Nc1ccccc1N1CCCCC1	1.8µM*	?	50µM*	?	?	5.6µM*
CCC(C)NC(=S)Nc1ccc(F)cc1 (stereo not drawn)	50µM*	41%	3%	-2%	24%	11%
O=C(CSc1nnc(-c2ccccn2)n1Cc1ccco1)c1ccccc1	40µM*	7%	?	-15%	?	?
O=C(O)CCCC(=O)NNc1ncnc2ccccc12	0%[59 µM]	10%	8%	-27%	-8%	3.2µM*
COCCCNCCOc1cc(C(C)C)ccc1C	?	?	79µM*	-12%	?	3.2µM*
Cc1ccccc1NC(=S)NC(=O)c1cncc(Br)c1	-13%[59 µM]	?	-23%	3%	?	-20%
CCCC(C)NCC(=O)Nc1ccccc1-c1ccccc1 (stereo not drawn)	?	?	?	-12%	?	1.1µM*
Cc1cc(Br)ccc1NC(=O)CNC(=O)CCc1ncc(-c2ccccc2F)o1	nt	nt	nt	nt	-25%	nt
CCc1cccc(OCCCn2ccnc2)c1	16µM*	50µM*	32µM*	-2%	?	13µM*
C=CCn1c(SCC(N)=O)nc2c1c(=O)[nH]c(=O)n2C	nt	nt	nt	nt	-6%	nt
CCc1cc(=O)oc2c(CN3CCCC3)c(O)c(Cl)cc12	16%[12.7 µM]	4%	0%	-13%	0%	-12%
CC1(C)O[C@@H]2[C@H](O1)[C@@H](COS(=O)(=O)O)O[C@H]2n1cnc2c(N)ncnc21	-11%[2.33 µM]	nt	-10%	nt	nt	nt
Cc1cccc(N=Nc2c(N)n[nH]c2N)c1	-12%	-17%	40µM*	5%	9%	?
CCOc1nc(NCc2ccco2)nc(Nc2ccc(OC)cc2)n1	?	-7%	50µM*	2%	12%	-16%
Cc1ccc2nc(CCl)[n+]([O-])c(-c3ccccc3)c2c1	?	9%	-32%	6%	?	18µM*
C=CCNC(=S)Nc1cccc(Cl)c1	nt	nt	nt	nt	-30%	nt
O=C(NNC(=S)Nc1ccccc1Cl)c1ccccc1Br	40µM*	12%	-14%	-10%	i	-22%
O=C(O)C(Cc1c[nH]c2ccccc12)NS(=O)(=O)c1ccc2ccccc2c1 (stereo not drawn)	-12%	31%	-4%	-11%	-26%	-10%
O=S(=O)(c1ccccc1)c1nc(-c2ccco2)oc1N1CCCCCC1	?	8.9µM*	40µM*	63µM*	?	-31%[11.4 µM]
C=C1c2cc(C)ccc2NC(=O)N1c1ccc(C)cc1	10µM*	29%	-11%	13%	5%	0%
N#Cc1nc(COc2ccc(Br)cc2)oc1NCCN1CCOCC1	50µM*	13%	?	3%	3%	-27%
Nc1nc(N)c2ncc(C(=O)CCc3ccccc3)nc2n1	40µM*	-26%	?	0%	?	14µM*
Cn1cccc1/C=N/N1CCN(Cc2ccccc2)CC1	25µM*	?	50µM*	-23%	?	?
SMILES	G9a block	HP1b chromo inh	BAZ2B inh	Sfp PPTase inh	12-LOX inh	JMJD2A Tudor
O=C(Cn1cncn1)c1ccc(Cl)cc1	-19%	62%	-10%	17%	nt	-10%
COCCn1c(CCc2ccccc2)n[nH]c1=S	-7%	14%	0%	12%	-18%	?
COc1ccc(Cl)cc1NC(=O)Cn1ccn2nc(-c3ccc(F)cc3)c(CO)c2c1=O	nt	nt	nt	nt	25%	nt
Cc1nc(-c2c3n(c(=O)n(CC(=O)NCc4ccccc4)c2=O)CCCC3)no1	nt	nt	nt	nt	16%	nt
COc1ccc(CC(C(=O)Nc2ccc(OC)cc2)c2nn[nH]n2)cc1 (stereo not drawn)	nt	40%	?	-5%	4.5µM*	-1%
COc1ccccc1N1CC(c2nc3ccc(C)cc3[nH]2)CC1=O (stereo not drawn)	nt	nt	nt	nt	1%	nt
Clc1ccc(CSc2nnc(-c3ccc4c(c3)OCO4)o2)cc1	4%[59 µM]	29%	57%	50µM*	?	-2%
CC(=O)/C(N=Nc1cccc(C(F)(F)F)c1)=C(\C)O	2%	25%	-17%	-30%	-2%	-18%
COc1cc(/C=N/Nc2ccc(C(=O)O)cc2)ccc1O	?	50µM*	50µM*	?	-15%	?
CCOc1cc(/C=C2/SC(=S)N(Cc3ccccc3)C2=O)ccc1O	45µM*	?	22µM*	-2%	?	50µM*
COCCNC(=O)c1cnn2c1NC(c1ccco1)CC2C(F)(F)F (stereo not drawn)	11%[59 µM]	59%	-8%	14%	?	-9%[57.1 µM]
CCOCc1nc(C2CCCN(C(=O)c3ccccc3C)C2)no1 (stereo not drawn)	nt	nt	nt	nt	12%	nt
Cc1c(NC(=O)Nc2ccc(Cl)c(Cl)c2)sc2nc3n(c(=O)c12)CCC(C)CC3 (stereo not drawn)	3%[59 µM]	30%	-1%	nt	-22%	-7%
COc1ccccc1[C@@H]1CN(C(=O)CN2CCOCC2)C[C@H]1C(=O)O	nt	nt	nt	nt	63%	nt
C=CCn1c(SCC(=O)N2CCCC2)nc2scc(-c3cccs3)c2c1=O	-40%[59 µM]	36%	-7%	-10%	6%	-11%
Cc1ccc(S(=O)(=O)Nc2nc3n(n2)C(c2ccc(F)cc2)C=C(c2ccccc2)N3)cc1 (stereo not drawn)	?	31%	-15%	nt	1%	-7%
CN(C)C(=O)c1ccc(NCC(=O)N2N=C(c3ccc(Cl)cc3)CC2c2ccco2)cc1 (stereo not drawn)	nt	nt	nt	nt	5%	nt
Cc1ccc(S(=O)(=O)Oc2ccccc2/C=C2\SC(=O)NC2=O)cc1	50µM*	25%	?	17%	-21%	-17%
CCNC(=O)N(C1CC1)C1CCOC2(CCN(C(=O)CC3CCCC3)CC2)C1 (stereo not drawn)	nt	nt	nt	nt	-10%	nt
CCc1cccc(C)c1NC(=O)Cn1nc(C(=O)O)c2ccccc2c1=O	nt	nt	nt	nt	16µM*	nt
CCc1ccc(NC(=O)CSc2nc(C)c(C(=O)Nc3ccc(Cl)cc3)c(-c3ccc(OC)cc3)c2C#N)cc1	7%[59 µM]	39%	-2%	nt	-1%	-6%
